Hits are enriched below; roughly 19% of the tested compounds scored in any of these assays.
DT40 TDP1 no CPT = qHTS for Inhibitors of human tyrosyl-DNA phosphodiesterase 1 (TDP1): qHTS in cells in absence of CPT; Potency, µM (top dose mostly 46.2 µM), without a hit: top-dose activity change, negative = growth inhibition, most hits filed as inhibitors; AID 686978, 2013; actives 15% (n = 420,000); DT40 Tdp1-/- hTDP1 cells, no CPT, ATP luminescence, 48 h; note: potency is the fitted concentration of half-maximal effect; % is set by controls: 0 for no effect and ±100 for the full control effect; nearly all actives have a fitted effect of over 55% in size
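Camptothecin absent (DMSO only). Human TDP1-complemented DT40 knockout cells, 400 cells/well, 37 °C for minimum 48 hr; ATP measured via CellTiter-Glo, 30 min dark incubation, luminescence.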
TDP1 cell CPT = qHTS for Inhibitors of human tyrosyl-DNA phosphodiesterase 1 (TDP1): qHTS in cells in presence of CPT; Potency, µM (top dose mostly 46.2 µM), for the others: at the top dose activity change, negative = growth inhibition, usual class: inhibitors; actives 12% (n = 420,000); chicken DT40 Tdp1-/-;hTDP1 cells + 20 nM CPT, ATP luminescence, 48 h; note: potency is the fitted concentration of half-maximal effect; % is set by controls: 0 for no effect and ±100 for the full control effect; nearly all actives have a fitted effect of over 55% in size
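Chicken DT40 Tdp1-/- cells stably complemented with human TDP1 were seeded at 400 cells/well in medium containing 20 nM camptothecin, exposed to pin-transferred compounds, and grown at 37 °C for at least 48 hr. Viability was read as ATP luminescence.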
SW480 rereplic = A quantitative high throughput screen for small molecules that induce DNA re-replication in SW480 colon adenocarcinoma cells; SW480 DNA re-replication, Hoechst DNA content imaging, 48 h; Potency, µM (highest dose often 46.1 µM), without a hit: at the highest dose re-replication activation, hits mostly activators; actives 1.8% (n = 340,000); note: potency is the fitted concentration of half-maximal effect; % of control where 0% means no effect; nearly all actives have a fitted effect of over 55% in size
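Readout is total intensity of Hoechst-stained nuclei, excited at 405 nm and collected at 500-530 nm. Compound treatment lasted 48 hr at 37 C in 5% CO2 before staining.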
IL1B secr inh = qHTS for Inhibitors of Inflammasome Signaling: IL-1-beta AlphaLISA Primary Screen. AID 743279, 2014. actives 4.7% (n = 360,000). activity change, % at 57.5 µM. THP-1 LPS/ATP IL-1B secretion, AlphaLISA, 16 h; active compounds read low; in the data active = activity change below about -50%; inconclusive = mostly about -30% to -49%; note: % is set by controls: 0 for no effect and ±100 for the full control effect
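Secreted IL-1B measured by AlphaLISA bead assay after 16 h compound exposure of THP-1 cells; compounds (final up to 57.5 uM) added 1 h before LPS (250 ng/mL) and ATP (1.25 mM) stimulation; lower signal means less secretion.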
Chronic BCR inh = qHTS Assay to Find Inhibitors of Chronic Active B-Cell Receptor Signaling; AID 493014, 2011; actives 0.05% (n = 340,000); Potency, µM (series often up to 46.1 µM), for inactives: at the highest dose activity change, negative = inhibition, usual class: inhibitors; ABC-DLBCL IkBa-CBG/CBR reporter, luminescence ratio, 4 h; active = well fitted inhibition curve with a large enough effect in the signal ratio, with a control signal flat, not every such curve was filed as active; inconclusive = small, poorly fitted or top-dose-only effect, or effect the other way, or a change in a side signal; the % refers to the signal ratio;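 note: potency is the fitted concentration of half-maximal effect; plate controls were basal doxycycline-induced cells for no effect and cells given 10 µM MG132 for full effect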
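Doxycycline induced both beetle luciferases in TMD8 lymphoma cells; IKK-driven degradation limits the IkappaBalpha-fused green signal, while red luminescence normalises for cell number and nonspecific effects. Compounds tested up to 46 uM, 4 hrs.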
MCF10A rereplic = A quantitative high throughput screen for small molecules that induce DNA re-replication in MCF 10a normal breast cells. MCF 10A DNA re-replication, Hoechst nuclear intensity, 48 h. Potency, µM (titrated, usually from 46.1 µM), without a hit: top-dose activity, positive = re-replication, hits mostly activators. actives 2.9% (n = 350,000). AID 624296, 2012; note: potency is the fitted concentration of half-maximal effect; % of control where 0% means no effect; nearly all actives have a fitted effect of over 50% in size
Numbers without * were called inactive. Unless noted, calls come from the whole dose curve; as a rule, active = well fitted curve in the direction sought with a large enough effect; inconclusive = small, poorly fitted or top-dose-only effect, or another doubt; inactive = no such curve, though single readings can be large; an effect the other way counts as inactive or inconclusive.

`Cc1cccc(C)c1OCCCn1c(CCNC(=O)C2CCCCC2)nc2ccccc21` gave DT40 TDP1 no CPT 18.4µM* and TDP1 cell CPT 14.6µM*.
For CCOc1ccc(NC(=O)CSc2ncc3c(n2)-c2cc(Cl)ccc2N(C)S3(=O)=O)cc1 the results were DT40 TDP1 no CPT -18.8% and TDP1 cell CPT -27.0%.
Screening CC1(C)C(C=C(Cl)Cl)C1C(=O)Nc1ccc([N+](=O)[O-])cc1 (configuration not stated) returned DT40 TDP1 no CPT 16.4µM*, TDP1 cell CPT 18.4µM*, SW480 rereplic inconclusive, IL1B secr inh -99.3*, Chronic BCR inh 8.2% and MCF10A rereplic inconclusive.
`CC(C)(C)c1ccc(NC(=O)CSc2n[nH]c(=O)n2C2CC2)cc1` gave DT40 TDP1 no CPT inconclusive, TDP1 cell CPT -26.7%, SW480 rereplic 3.8%, IL1B secr inh 43.9, Chronic BCR inh -15.4% and MCF10A rereplic 0.5%.
For CCc1ccc(-c2csc(-c3cc4cc(Br)ccc4oc3=O)n2)cc1 the results were DT40 TDP1 no CPT -23.2%, TDP1 cell CPT -15.3% and Chronic BCR inh 7.7%.
Screening Cc1cc(C(=O)CSc2ncccn2)c(C)n1Cc1ccco1 returned DT40 TDP1 no CPT -16.6%, TDP1 cell CPT -0.9%, SW480 rereplic 0.9%, IL1B secr inh 6.3, Chronic BCR inh 6.4% and MCF10A rereplic 9.4%.
For CC(C)C(=O)NC(=S)Nc1ccccc1N1CCN(C(=O)c2ccc(Cl)cc2)CC1 the results were DT40 TDP1 no CPT 16.4µM*, TDP1 cell CPT inconclusive, SW480 rereplic inconclusive, IL1B secr inh -3.9, Chronic BCR inh -4.8% and MCF10A rereplic 2.3%.
Screening c1ccc(-c2nnc(OCc3cccnc3)c3ccccc23)cc1 returned DT40 TDP1 no CPT inconclusive, TDP1 cell CPT -2.4%, SW480 rereplic 0.8%, IL1B secr inh -28.0, Chronic BCR inh inconclusive and MCF10A rereplic -10.7%.
Cc1cccc(N2CCN(S(=O)(=O)c3ccc4c(c3)C(C)(C)C(=O)N4C)CC2)c1C was read as DT40 TDP1 no CPT inconclusive, TDP1 cell CPT inconclusive, SW480 rereplic inconclusive, IL1B secr inh 22.7, Chronic BCR inh inconclusive and MCF10A rereplic 13.2%.
O=c1c(-c2ccccc2)nc2cncnc2n1Cc1ccc(F)cc1 was read as DT40 TDP1 no CPT 20.6µM* and TDP1 cell CPT inconclusive.
For O=C(CCCCC(=O)NN=Cc1ccc(Cl)cc1)NN=Cc1ccc(Cl)cc1 the results were DT40 TDP1 no CPT inconclusive, TDP1 cell CPT inconclusive, SW480 rereplic 15.2%, IL1B secr inh -2.5 and MCF10A rereplic 1.0%.
Screening COc1ccc(S(=O)(=O)N2CCOCC2)cc1NC(=O)[C@@H]1CCCN1C(=O)c1cccs1 returned DT40 TDP1 no CPT -13.5%, TDP1 cell CPT -1.6%, SW480 rereplic -37.1%, IL1B secr inh 14.9, Chronic BCR inh 0.2% and MCF10A rereplic -7.1%.
Screening COc1ccc2[nH]c(=O)c(C(c3nnnn3C3CCCCC3)N3CCN(C)CC3)cc2c1 (configuration not stated) returned DT40 TDP1 no CPT 7.7%, TDP1 cell CPT -6.9%, SW480 rereplic -4.6%, IL1B secr inh 11.5, Chronic BCR inh 0.4% and MCF10A rereplic -0.6%.
For Cc1ccc(S(=O)(=O)SC/C=C/CSS(=O)(=O)c2ccc(C)cc2)cc1 the results were DT40 TDP1 no CPT 14.6µM*, TDP1 cell CPT inconclusive, SW480 rereplic inconclusive, IL1B secr inh 19.0 and MCF10A rereplic 14.2%.
Screening CC(=O)OCCc1[nH]c2ccccc2c1C returned DT40 TDP1 no CPT -12.9%, TDP1 cell CPT -22.7%, SW480 rereplic -5.4%, IL1B secr inh 14.8, Chronic BCR inh -7.8% and MCF10A rereplic 13.6%.
CCOc1cc(/C=N/NC(=O)COc2ccc(C)cc2)ccc1OC(=O)c1cccs1 was read as DT40 TDP1 no CPT inconclusive, TDP1 cell CPT inconclusive, SW480 rereplic 2.6%, IL1B secr inh inconclusive, Chronic BCR inh -11.2% and MCF10A rereplic -15.8%.
COc1cccc(-c2ccc(NC(=O)C3CCCN(Cc4ccc(CO)o4)C3)cc2)c1 (configuration not stated) was read as DT40 TDP1 no CPT 16.4µM*, TDP1 cell CPT 16.4µM*, SW480 rereplic -4.0%, IL1B secr inh -2.8, Chronic BCR inh 0.2% and MCF10A rereplic 17.5%.
`CCCN(CCC)S(=O)(=O)c1ccc(C(=O)N2CCn3c4c(c5cc(C)ccc53)CCCC42)cc1` (configuration not stated) gave DT40 TDP1 no CPT inconclusive and TDP1 cell CPT 16.4µM*.
CCOC(=O)[C@]12CCCC=C1N(Cc1ccc(Cl)cc1Cl)C(=O)[C@H](CC(=O)N1CCC(c3ccccc3)CC1)C2 was read as DT40 TDP1 no CPT 18.4µM*, TDP1 cell CPT 16.4µM* and IL1B secr inh 0.0.
For COc1ccc(OC)c(S(=O)(=O)N2CCN(c3ncccn3)CC2)c1 the results were DT40 TDP1 no CPT 14.6µM*, TDP1 cell CPT inconclusive, SW480 rereplic 6.8%, IL1B secr inh -12.5, Chronic BCR inh -11.2% and MCF10A rereplic 1.5%.
`COc1ccc(N2C(=O)Cc3ccccc3C2=O)cc1` gave DT40 TDP1 no CPT 13µM*, TDP1 cell CPT inconclusive, SW480 rereplic -8.7%, IL1B secr inh -13.2, Chronic BCR inh 0.0% and MCF10A rereplic -8.1%.
For COc1cccc(CN(C)C(=O)CSCC(=O)Nc2ccc(C)cc2)c1OC the results were DT40 TDP1 no CPT 11.6µM*, TDP1 cell CPT inconclusive, SW480 rereplic -3.3%, IL1B secr inh -10.6, Chronic BCR inh -5.8% and MCF10A rereplic 10.6%.
Cc1ccc2[nH]c(=O)c(CN(Cc3cccs3)C(=S)NCC3CCCO3)cc2c1 (configuration not stated) was read as DT40 TDP1 no CPT 13µM*, TDP1 cell CPT inconclusive, SW480 rereplic 48.8%, IL1B secr inh -9.6, Chronic BCR inh -4.9% and MCF10A rereplic 0.9%.
Cc1cc(S(=O)(=O)N2CCN(c3ccccc3F)CC2)ccc1-n1cnnn1 was read as DT40 TDP1 no CPT inconclusive, TDP1 cell CPT inconclusive, SW480 rereplic 0.6%, IL1B secr inh -52.7*, Chronic BCR inh 5.4% and MCF10A rereplic 8.4%.
Screening COc1ccccc1OCCOc1ccc(/C=C2/C(=N)N3OC(C)=CC3=NC2=O)cc1OC returned DT40 TDP1 no CPT inconclusive, TDP1 cell CPT inconclusive, SW480 rereplic -1.8%, IL1B secr inh 27.4, Chronic BCR inh -18.3% and MCF10A rereplic 6.6%.
